The record followed here is ChEMBL document CHEMBL3988442, “University of Dundee, Small-Polar-MMV Screening Library” (2021).

Hit rate of the full screen: of about 48,000 compounds, about 13,000 (27%) showed an effect of 50% or more. The list shows a part of the results.

The test concerns Wolbachia pipientis. In words: Anti-Wolbachia Cell-Based Screen. In kind it is functional. On the set-up: scale not given: in the data most compounds retested in dose-response had high values. As to conditions: 5 µM.
Take `Cc1cc(C(=O)N2CCCC(N3CCNC3=O)C2)nn1C(C)(C)C` (stereo unspecified): the “Percent Effect” value is reported as -5.29%. Turning to `O=C1OCCN1c1cccc(CNS(=O)(=O)Cc2ccc(F)cc2)c1`, the “Percent Effect” value came to -0.8668%.

On to `COCCN1CCN(CCS(=O)(=O)c2cccc(OC)c2)CC1`, for which the “Percent Effect” value is on record as 2.005%. In the case of `COCCN1CCCC2(CCN(C(=O)c3cnc(O)cn3)C2)C1=O` (stereo unspecified) it was -81.96%; in that of `Cn1ccnc1COc1ccc(CSc2nnnn2C)cc1`, 6.685%. On to `N#Cc1cccc(NC2CC(=O)N(CCc3ccc(F)cc3)C2)n1` (stereo unspecified), for which the “Percent Effect” value is on record as 1.885%. For `COCC(=O)N(Cc1cccnc1)CC1CCCN(C2CCCCC2)C1` (stereo unspecified), the “Percent Effect” value was -12.35%. The value for `Cc1ccnc(NCc2cccc(OCCN3CCOCC3)c2)n1` was 10.24%.

Take `COc1ccccc1CC(=O)NS(=O)(=O)c1ccc(NC(C)=O)cc1`: the “Percent Effect” value turned out to be 120.5%. In the case of `CC(O)Cc1cn(CC2CCN(C3CCSCC3)CC2)nn1` (stereo unspecified) it was -14.87%. The value for `CCCc1nc(C(=O)N2CCN(C(=O)OC)CC2)cs1` was -2.631%.

As to `COc1cccc(-c2n[nH]c3c2CN(C(=O)c2ccncc2)CC3)c1`, the “Percent Effect” value is -11.9%. The value for `Cc1n[nH]c(C)c1-c1nccnc1CC1CCNC1` (stereo unspecified) was 100.9%; that for `CC1=C(CCN2CCCC(O)C2)C(C)(C)CCC1` (stereo unspecified) was -3.829%; that for `CN(C)c1cccc(C(=O)N2CCc3ccc(=O)[nH]c3CC2)c1` was -3.419%.

Take `CC(C)CN1CCCC1c1ccc(C(=O)Nc2cn(C)nn2)s1` (stereo unspecified): the “Percent Effect” value is on record as 6.317%. `CC(NCc1ccnc(OC2CCC2)c1)c1cnn(C)c1` (stereo unspecified): the “Percent Effect” value came to 127.4%. The value for `O=C(c1sccc1C1CC1)N1CCCN(Cc2cscn2)CC1` was 113.8%. As for `CCS(=O)(=O)N1CCN(C(=O)C(C)C)CC2(CC(=O)N(C)C2)C1` (stereo unspecified), the “Percent Effect” value is on record as -2.529%. In the case of `COCCN1C(=O)[C@H]2CC[C@@H]1CN(c1nccc(C3CCCC3)n1)C2` it was -7.608%. Regarding `Cc1nc(CN2CCCC2c2nc(C(C)C)no2)cs1` (stereo unspecified), the “Percent Effect” value amounted to -7.461%.

As to `CC(=O)c1ccc(S(=O)(=O)NCC2CCN(c3cnccn3)CC2)cc1`, the “Percent Effect” value was found to be 109.4%. The value for `CCN1CCN(C(=O)c2scnc2C)CC1` was 114.5%. The value for `Cc1ccc(C2CN(C(=O)NCc3nnc4ccccn34)CCO2)o1` (stereo unspecified) was -6.842%; that for `CC(=O)N[C@@H]1CN(C(=O)c2csc(C(C)C)n2)C[C@H]1C(C)C` was -24.56%.

For the molecule `Cc1ccc(OC2CCN(C(=O)Cc3c(C)[nH]c(=O)[nH]c3=O)CC2)cc1`, the “Percent Effect” value is reported as 33.83%. For the molecule `O=C(NCCN1CCOCC1)NCC(O)c1cccc(F)c1` (stereo unspecified), the “Percent Effect” value is listed as -0.6049%. In the case of `CCc1cc(NCCNC(C)=O)nc(N2CCCC2)n1` it was 3.61%; in that of `CC(=O)c1cccc(NS(=O)(=O)c2cc(C)c(C(=O)O)s2)c1`, 6.094%; in that of `Cn1cc2c(n1)C(CNCc1ccco1)OCC2.O=C(O)C(F)(F)F.O=C(O)C(F)(F)F` (stereo unspecified), 145.8%. For `CCC(CNC(=O)Cc1c(C)noc1C)N1CCCC1` (stereo unspecified), the “Percent Effect” value was 6.109%. The value for `CC(C)CN(Cc1ccc(C(F)(F)F)nc1)Cc1cnn(C)c1` was -7.949%; that for `COc1ccc(OC)c2c(C)cc(N(C)CCCO)nc12` was 19.89%; that for `COc1cccc2cc(CNC(=O)N3CCCC(O)C3)oc12` (stereo unspecified) was -11.96%. The value for `CCn1nccc1CNc1[nH]cnc2nc(C)nc1-2` was 100.2%; that for `O=C(CC1CCCC1)N1C[C@H](Oc2cccnc2)[C@H]2OCCC[C@H]21.O=C(O)C(F)(F)F` was 105.6%; that for `CCOC(=O)CNC(=O)N1CCCC(CNC(=O)c2ccco2)C1` (stereo unspecified) was -9.65%.

As for `Cc1ccc(CC(=O)NCC(Cc2ccc(F)cc2)C(N)=O)cn1` (stereo unspecified), the “Percent Effect” value is on record as 110.1%. Consider `Cc1ccc(C)c2c(O)cc(CN3CCC(=O)NCC3C)nc12` (stereo unspecified), for which the “Percent Effect” value is given as -0.2793%. The value for `O=C(O)C(F)(F)F.O=C1CCCN1Cc1nnc2n1CCCN(Cc1ccco1)C2` was 117.6%; that for `COc1ccc(S(=O)(=O)N2CCC(O)(CN(C)C)C2)cc1` (stereo unspecified) was 122.7%; that for `CCN(Cc1noc(C)n1)C(=O)C(c1cccc(C)c1)N(C)C` (stereo unspecified) was 1.236%.

With `Cn1cnnc1C1CCCN(C(=O)NCCn2ccnc2)C1` (stereo unspecified), the “Percent Effect” value is given as 89.71%. Turning to `O=C(NCc1ccccc1)[C@H]1C[C@@H]2CN(S(=O)(=O)C3CC3)C[C@H]1O2`, the “Percent Effect” value is given as 0.5177%. The value for `CCCNC(=O)c1nc2c(o1)CN(C(C)=O)C2` was 21.64%; that for `CN(C)c1nc2n(c(=O)n1)CCN2C(=O)Nc1ccccc1` was 0.604%.
